This is part of a sample that, as a whole, favours compounds with a hit. Of some 83,000 tested, about 20% had one in any assay.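 Interpretation: 100, growth as untreated; towards 0, rising growth inhibition; 0, no net growth; 0 to -100, cell death. Compounds scoring below 10 were considered active.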 The source made the active and inactive calls.
How the values were obtained:
Assay in all cases: NCI-60 one-dose screen, 48 h (100 = growth as untreated, 0 = no growth, -100 = all killed)
Conditions in all cases: 10 µM unless noted
NCI-H23 lung = system: NCI-H23 lung
NCI-H226 lung = system: NCI-H226 lung
NCI-H322M lung = system: NCI-H322M lung
HOP-62 NSCLC = system: HOP-62 NSCLC
NCI-H460 lung = system: NCI-H460 lung
HOP-92 NSCLC = system: HOP-92 NSCLC
NCI-H522 lung = system: NCI-H522 lung
A549/ATCC NSCLC = system: A549/ATCC NSCLC
786-0 renal = system: 786-0 renal
DU-145 prostate = system: DU-145 prostate
K-562 leukemia = system: K-562 leukemia
MALME-3M melanoma = system: MALME-3M melanoma
MDA-MB-231 breast = system: MDA-MB-231 breast
RXF 393 renal = system: RXF 393 renal
SF-268 CNS = system: SF-268 CNS
SF-295 CNS = system: SF-295 CNS
SF-539 CNS = system: SF-539 CNS
UACC-257 melanoma = system: UACC-257 melanoma
M14 melanoma = system: M14 melanoma
COLO 205 colon = system: COLO 205 colon

Measured: growth

O=C(Nc1ccc2ncsc2c1)c1csc(Nc2ccc3[nH]ncc3c2)n1
inactive: NCI-H23 lung 62% | NCI-H226 lung 59% | NCI-H322M lung 51.5% | HOP-62 NSCLC 61.7% | NCI-H460 lung 19.5% | HOP-92 NSCLC 67.5% | NCI-H522 lung 24.7% | A549/ATCC NSCLC 44.3% | 786-0 renal 42.8% | DU-145 prostate 35.5% | K-562 leukemia 28.1% | MALME-3M melanoma 57.1% | MDA-MB-231 breast 62.9% | RXF 393 renal 13.9% | SF-268 CNS 55.8% | SF-295 CNS 25.5% | SF-539 CNS 22.9% | UACC-257 melanoma 63.8% | M14 melanoma 25.2%

O=C(Nc1ccc2ccccc2c1)c1cc2ccccc2cc1O
active: SF-268 CNS 7.54%
inactive: NCI-H23 lung 81.5% | NCI-H226 lung 91.6% | NCI-H322M lung 75.7% | HOP-62 NSCLC 98.8% | NCI-H460 lung 85.4% | NCI-H522 lung 62.6% | A549/ATCC NSCLC 84.6% | 786-0 renal 85.6% | COLO 205 colon 110% | DU-145 prostate 13.3% | K-562 leukemia 71.1% | MALME-3M melanoma 58.5% | MDA-MB-231 breast 104% | RXF 393 renal 115% | SF-295 CNS 128% | SF-539 CNS 105% | UACC-257 melanoma 85.6% | M14 melanoma 99%

N#C/C(=C\c1ccc(Br)cc1)n1nnc2c(F)cccc21
active: NCI-H322M lung 0.929% | NCI-H460 lung -33.7% | NCI-H522 lung -52.1% | 786-0 renal -13.5% | DU-145 prostate 5.36% | MALME-3M melanoma -2.35% | MDA-MB-231 breast -10.6% | RXF 393 renal -57.9% | SF-539 CNS -7.82% | UACC-257 melanoma -10.7% | M14 melanoma 2.49%
inactive: NCI-H23 lung 10.3% | NCI-H226 lung 25.5% | HOP-62 NSCLC 53.8% | HOP-92 NSCLC 19.2% | A549/ATCC NSCLC 14.8% | K-562 leukemia 12% | SF-268 CNS 20.3% | SF-295 CNS 24.7%

CCC(=C(c1ccc(OCCCN(C)C)cc1)c1ccc(OCCCN(C)C)cc1)c1ccc(Cl)cc1
active: NCI-H23 lung -80% | NCI-H226 lung -66.8% | NCI-H322M lung -96.8% | HOP-62 NSCLC -78% | NCI-H460 lung -71.1% | HOP-92 NSCLC -80% | NCI-H522 lung -66.5% | A549/ATCC NSCLC -69.9% | 786-0 renal -86.8% | DU-145 prostate -90.8% | K-562 leukemia 0.345% | MALME-3M melanoma -79.6% | MDA-MB-231 breast -85% | RXF 393 renal -82.7% | SF-268 CNS -78.3% | SF-295 CNS -87.4% | SF-539 CNS -93.2% | UACC-257 melanoma -77.1% | M14 melanoma -83.5%

O=C1OCC2=C1C(c1cccc([N+](=O)[O-])c1)c1cc3c(cc1N2CCO)CCC3 (configuration not stated)
inactive: NCI-H23 lung 23.2% | NCI-H226 lung 38.2% | NCI-H322M lung 37.2% | HOP-62 NSCLC 31.3% | HOP-92 NSCLC 51.4% | A549/ATCC NSCLC 11.7% | 786-0 renal 25.2% | MALME-3M melanoma 38.9% | MDA-MB-231 breast 30% | RXF 393 renal 27.8% | SF-268 CNS 33.1% | UACC-257 melanoma 69.9%
active: NCI-H460 lung 3.63% | NCI-H522 lung -4.9% | DU-145 prostate 3.17% | K-562 leukemia 7.29% | SF-295 CNS -11.7% | SF-539 CNS -16.4% | M14 melanoma 3.09%

COc1cc2nc3cc([N+](=O)[O-])ccc3c(NCCNCC(C)(C)O)c2cc1OC
active: NCI-H23 lung -34.1% | NCI-H226 lung -4.58% | NCI-H322M lung -3.78% | HOP-62 NSCLC -23% | NCI-H460 lung -38.7% | HOP-92 NSCLC -45.6% | NCI-H522 lung -40.3% | A549/ATCC NSCLC -9.76% | 786-0 renal 2.27% | DU-145 prostate -8.55% | K-562 leukemia 1.28% | MALME-3M melanoma -74.4% | MDA-MB-231 breast -28.5% | RXF 393 renal -47.3% | SF-268 CNS -10.8% | SF-539 CNS -20.8% | UACC-257 melanoma -61.8% | M14 melanoma -75.7%
inactive: SF-295 CNS 16.4%

Cc1cc2nc(C(Cl)Cl)nc(-c3ccc(Cl)cc3)n2n1
active: NCI-H23 lung -19.9% | NCI-H322M lung -32.5% | HOP-62 NSCLC -8.28% | NCI-H460 lung -49.4% | NCI-H522 lung 3.6% | A549/ATCC NSCLC 0.301% | COLO 205 colon -37.2% | DU-145 prostate -3.35% | MALME-3M melanoma -16.5% | MDA-MB-231 breast -2.03% | RXF 393 renal -74.4% | SF-268 CNS 7.03% | SF-295 CNS 2.71% | SF-539 CNS 3.16% | M14 melanoma -20.3%
inactive: NCI-H226 lung 67% | 786-0 renal 45% | K-562 leukemia 12.2% | UACC-257 melanoma 30.9%

CN1C(=O)N(C)C2(c3ccccc3)N(CC(=O)Nc3ccccc3O)C(=O)NC12c1ccccc1 (configuration not stated)
inactive: NCI-H23 lung 101% | NCI-H226 lung 90.7% | NCI-H322M lung 100% | HOP-62 NSCLC 102% | NCI-H460 lung 106% | HOP-92 NSCLC 107% | NCI-H522 lung 86.2% | A549/ATCC NSCLC 109% | 786-0 renal 103% | DU-145 prostate 110% | K-562 leukemia 101% | MALME-3M melanoma 107% | MDA-MB-231 breast 101% | RXF 393 renal 113% | SF-268 CNS 96.5% | SF-295 CNS 101% | SF-539 CNS 96.4% | UACC-257 melanoma 125% | M14 melanoma 105%

— PubChem BioAssay (NCI)
